# In the library only some 7.7% were active in any assay of this set; here they are far more common.
# NOMO-1 viab: STK33 inhibitor candidate reducing NOMO-1 cell viability | NOMO-1 AML viability, CellTiter-Glo luminescence, 72 h | inhibition, % (concentration not given with the values) | actives 7.5% (n = 37,000) | AID 2330; in the data active = inhibition above about 80%; inconclusive = no clear call, values can overlap the other calls
# Shh pathway inh: blocks Sonic Hedgehog signaling; Shh-LIGHT2 Gli-luciferase reporter, 30 h; inhibition, % (concentration not given with the values); actives 2.1% (n = 22,000); AID 2313;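 active = mean inhibition across valid replicates above about 65%, limit read from the data; inconclusive = mean under the limit, yet half or more replicates past it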;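 note: pathway switched on by Shh-conditioned medium diluted 1 in 25 in low serum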
# PD-1 reversal: reversal of PD-1 mediated T-cell inhibition; primary human CD4 T cells, PD-L1 beads, CellTiter-Glo 96 h; 29,000 tested, under 10 active; activation, % (concentration not given with the values); call rule not given here;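 note: 0% = median vehicle wells and 100% = positive control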
# An asterisk follows results filed as active; ? = inconclusive; / = not tested or not shown.
SMILES,NOMO-1 viab,Shh pathway inh,PD-1 reversal
N[C@H]1C[C@@H]1c1ccccc1,31,?,0
C[C@H]1O[C@@H](O[C@H]2[C@@H](O)C[C@H](O[C@H]3[C@@H](O)C[C@H](O[C@H]4CC[C@]5(C)C6CC[C@]7(C)[C@@H](C8=CC(=O)OC8)CC[C@]7(O)C6CC[C@@H]5C4)O[C@@H]3C)O[C@@H]2C)C[C@H](O)[C@@H]1O (stereo partly drawn),111*,-15,/
C[C@]12CC[C@H](O)C[C@H]1CC[C@@H]1[C@@H]2CC[C@]2(C)[C@@H](C3=CC(=O)OC3)CC[C@]12O,120*,-20,/
C/C=C(/C)C(=O)O[C@H]1C(C)=C2[C@H]([C@@H]1OC(=O)CCCCCCC)[C@@](C)(OC(C)=O)C[C@H](OC(=O)CCC)[C@@]1(O)[C@H]2OC(=O)[C@@]1(C)O,122*,103*,/
C[C@H]1O[C@@H](O[C@H]2CC[C@]3(CO)C4CC[C@]5(C)[C@@H](C6=CC(=O)OC6)CC[C@]5(O)C4CC[C@H]3C2)[C@H](O)[C@H](O)[C@@H]1O (stereo partly drawn),/,-21,/
CCCCCc1cc(O)c2c(c1)OC(C)(C)[C@@H]1CCC(C(=O)O)=CC21 (stereo partly drawn),20,24,9
CO[C@H]1[C@@H](O)[C@@H](C)O[C@@H](OC2CCC3(C)C(CC[C@@H]4[C@@H]3CCC3(C)C(C5=CC(=O)OC5)C(O)CC43O)C2)[C@@H]1O (stereo partly drawn),121*,-10,-16
O=c1c2ccccc2nc(CSc2ccccn2)n1-c1cccc(C(F)(F)F)c1,16,/,0
O=c1c2ccccc2nc(C(F)(F)F)n1-c1ccccc1,4,-3,4
C[C@]12CC[C@H](O)C[C@H]1CC[C@@H]1[C@@H]2C[C@@H](O)[C@]2(C)[C@@H](C3=CC(=O)OC3)CC[C@]12O,98*,-47,-18
CC[C@H]1CN2CCc3cc(OC)c(OC)cc3[C@@H]2C[C@@H]1C[C@H]1NCCc2cc(O)c(OC)cc21,120*,86*,/
CCC1C2CC[N+]3([O-])CCC4(C(=C2C(=O)OC)Nc2c(OC)cccc24)C13 (stereo not drawn),18,6,2
CO[C@H]1[C@@H](O)[C@@H](C)O[C@@H](O[C@@H]2C=C3C(OC(C)=O)CC4(O)C(CC[C@]5(C)[C@@H](C6=CC(=O)OC6)CC[C@]45O)[C@@]3(C)CC2)[C@@H]1O (stereo partly drawn),122*,-2,-30
OCC1OC(n2cnc3cc(Cl)c(Cl)cc32)[C@@H](O)[C@H]1O (stereo partly drawn),40,56,2
O=c1c2ccccc2[se]n1-c1ccccc1,141*,?,-58
O=C(Cn1cc(C(=O)c2ccccc2)c2ccccc21)NCC1CCCO1 (stereo not drawn),23,/,0
CCC1CC2CC3(C(=O)OC)c4[nH]c5ccc(OC)cc5c4CCN(C2=O)C13 (stereo not drawn),31,1,5
N#CC(O[C@@H]1O[C@H](CO[C@@H]2O[C@H](CO)[C@@H](O)[C@H](O)[C@H]2O)[C@@H](O)[C@H](O)[C@H]1O)c1ccccc1 (stereo partly drawn),35,33,7
CC12CC[C@H]3C(CCC4(O)CC(O)CCC34O)C1(O)CCC2C1=CC(=O)OC1 (stereo partly drawn),6,-45,-2
CCC1CN2CCC3(C(=O)Nc4cccc(O)c43)C2CC1/C(=C/OC)C(=O)OC (stereo not drawn),6,-13,0
CC(=O)O[C@H]1CC[C@]2(C=O)[C@H]3CC[C@]4(C)[C@@H](C5=CC(=O)OC5)CC[C@]4(O)[C@@H]3CC[C@]2(O)C1,124*,4,-23
COC1CC(O[C@H]2CC[C@@]3(C)C(CCC4C3CC[C@]3(C)C(C5=CC(=O)OC5)CCC43O)C2)OC(C)C1OC1OC(COC2OC(CO)C(O)C(O)C2O)C(O)C(O)C1O (stereo partly drawn),119*,0,-6
CC(=O)OC1CCC2(C)C(CC[C@@H]3[C@@H]2CCC2(C)C(C4=CC(=O)OC4)CCC32O)C1 (stereo partly drawn),109*,-5,-16
CCNC(=S)N1CCN(CC(=O)Nc2ccc(Cl)cc2C(=O)c2ccccc2)CC1,4,/,-5
COc1cc2c(cc1O)CCNC2C (stereo not drawn),-1,1,/
SMILES,NOMO-1 viab,Shh pathway inh,PD-1 reversal
COC1CC(OC2CCC3(C)C(CCC4(O)C3CC(OC(=O)c3ccccc3)C3(C)C(O)(C(C)=O)CCC43O)C2)OC(C)C1OC1CC(OC)C(OC2OC(C)C(O)C(OC)C2O)C(C)O1 (stereo not drawn),32,-2,2
CCOC(=O)CN1C(=O)C2(C(C(=O)OCC)=C(N)OC3=C2C(=O)CC(C)(C)C3)c2ccccc21 (stereo not drawn),2,29,4
CN(C)Cc1c[nH]c2ccccc12,16,?,/
CCCCC/C=C\C/C=C\C/C=C\C/C=C\CCCC(N)=O,8,-26,/
c1cncc(C2Nc3ccccc3-n3cccc32)c1 (stereo not drawn),72,-41,-6
CC(=O)OCC(=O)[C@H]1CC[C@H]2[C@@H]3CC[C@H]4C[C@H](O)CC[C@]4(C)[C@H]3C(=O)C[C@]12C,23,-54,/
Cc1ccnc(NC(c2ccccc2[N+](=O)[O-])c2ccc3ccc(C)nc3c2O)c1 (stereo not drawn),124*,/,-15
CC[C@H]1CN2CC[C@H]1C[C@H]2[C@H](O)c1ccnc2ccc(OC)cc12,4,2,-1
C=C1[C@]23C(=O)O[C@@H](C)[C@]2(O)C(=O)O[C@@]1(C)[C@H](OC(C)=O)C1=C(C)[C@@]2(C=CC(=O)OC2(C)C)CCC13C (stereo partly drawn),13,10,1
COc1ccc(CCNCc2cc(Cl)cc(Cl)c2OC)cc1OC,15,/,-3
C=CC1C[N+]2([O-])CCC1CC2C(O)c1ccnc2ccc(OC)cc12 (stereo not drawn),/,-37,/
C[C@@]12C[C@@H](c3ccoc3)OC(=O)C1CC[C@]1(C)[C@H]2[C@H]2C=C[C@]1(O)C(=O)O2 (stereo partly drawn),3,-16,2
COc1cc2c(cc1OC)C13CCN(C)CC4=CCOC5CC(=O)N2C1C5C4CC3=O (stereo not drawn),23,20,0
CC(CCc1ccc(O)cc1)O[C@@H]1O[C@H](CO[C@H]2OC[C@](O)(CO)[C@H]2O)[C@@H](O)[C@H](O)[C@H]1O (stereo partly drawn),-1,-5,1
Cc1cc(C(F)F)n2nc(C(=O)Nc3ccc(Cl)cc3C(=O)c3ccccc3)nc2n1,-21,/,5
c1ccc2c(CNCCc3c[nH]c4ccccc34)cccc2c1,106*,56,-5
COC(=O)C1CC(=O)C[C@H]2[C@]3(C)C[C@@H](c4ccoc4)OC(=O)[C@H]3CC[C@@]12C (stereo partly drawn),1,0,3
C[C@@H](CO)NC(=O)C1C=C2c3cccc4[nH]cc(c34)C[C@H]2N(C)C1 (stereo partly drawn),10,22,/

# Source: PubChem BioAssay (Broad Institute)
